Source: PubChem BioAssay
The source made the active and inactive calls.

What was measured:
[1] = target: Albumin (Bos taurus) (UniProt P02769); test: compounds binding labelled BSA control protein – biochemical, small-molecule microarray, Alexa647 label, 635/667 nm fluorescence, artefact control for SMM control protein annotation, profiling panel (AID 1118); settings: BSA-A647 binding, fluorescence 635 nm, higher = more signal;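 note: score merges 667 nm emission intensity and signal-to-noise per printed compound spot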
[2] = probe aXIP binding to arrayed compounds – biochemical, NeuroSMM set, 635/667 nm fluorescence, primary screen (AID 1119); settings: small-molecule microarray, higher = more signal, called active from +8 up or from −8 down;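 note: probe is the protein aXip251-270 applied at 1 µg/mL to compound-printed slides; binding of probe to printed compounds measured as 667 nm fluorescence plus signal to noise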
[3] = probe aNOTCH3 binding on compound microarray – biochemical, small-molecule microarray, 635/667 nm fluorescence, primary screen (AID 1120); settings: higher = more signal;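 note: probe is a biotin-tagged antibody raised against NOTCH3 rather than NOTCH3 protein; score merges spot fluorescence near 667 nm with spot signal to noise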
[4] = probe aNOTCH2 binding on compound microarray – biochemical, small-molecule microarray, 635/667 nm fluorescence, primary screen (AID 1121); settings: higher = more signal;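 note: score merges feature fluorescence read at 667 nm with its signal to noise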
[5] = target: Carbonic anhydrase 2 (Homo sapiens) (UniProt P00918); test: compounds binding carbonic anhydrase 2 – biochemical, small-molecule microarray, Alexa647-labelled CAII, profiling panel (AID 1122); settings: CAII-A647 binding fluorescence, higher = more signal
[6] = COS7 lysate on small-molecule microarray, probe aHis, 635 nm (AID 1123); settings: COS7 cell lysate, fluorescence, higher = more signal;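 note: z-score combines 667nm fluorescence intensity with signal-to-noise per printed compound spot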
[7] = probe aLAP1 signal on lysate-treated microarray – cell lysate, small-molecule microarray, COS7 lysate, primary screen (AID 1124); settings: probe aLAP1, fluorescence, higher = more signal;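 note: lysate comes from COS7 cells expressing LAP1 and is applied at 0.3 µg/mL; score merges spot fluorescence near 667 nm with signal-to-noise over triplicate slides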
[8] = system: Sam68 (KHDRBS1); test: compounds binding KHDRBS1 protein – biochemical, small-molecule microarray, 635 nm fluorescence, primary screen (AID 1125); settings: higher = more signal;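 note: score merges 667 nm channel intensity with signal to noise over triplicate slides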
[9] = system: Chordin-like protein 2 (CHRDL2); test: compounds binding chordin-like 2 – biochemical, small-molecule microarray, 635 nm fluorescence, primary screen (AID 1126); settings: fluorescence 635 nm, higher = more signal;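 note: printed compound slides probed with Chrdl2 protein at 4 µg/mL for 1 h at 4 C; score merges 667 nm emission intensity with signal to noise over three replicate slides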
[10] = target: Concanavalin-A (Canavalia ensiformis) (UniProt P02866); test: compounds binding concanavalin A lectin – biochemical, small-molecule microarray, Alexa647 label, 635 nm, artefact control for SMM control protein annotation, primary screen (AID 1127); settings: ConA-A647 binding fluorescence, higher = more signal;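 note: z combines 667 nm emission intensity with signal-to-noise across three replicate slides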
[11] = compounds binding Alexa647 anti-His antibody – biochemical, small-molecule microarray, 635 nm fluorescence, artefact control for SMM control protein annotation, primary screen (AID 1128); settings: higher = more signal;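 note: score merges feature fluorescence with signal-to-noise for each printed compound spot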
[12] = system: Human papillomavirus type 1a E7 protein (residues 1-88); test: HPV1a E7 small-molecule binders, primary screen, biochemical, small-molecule microarray, residues 1-88, 635 nm (AID 1129); settings: small-molecule microarray binding, fluorescence 635 nm; higher = more signal
[13] = target: Focal adhesion kinase 1 (Homo sapiens) (UniProt Q05397); test: PTK2 protein binding on printed compound slides – biochemical, small-molecule microarray, 635/667 nm fluorescence, BSA, DTT, primary screen (AID 1130); settings: 635 nm fluorescence, higher = more signal;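 note: composite of spot emission at 667 nm and signal to noise over triplicate slides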
[14] = system: Fibrinogen (Alexa647-labelled); test: Alexa647-fibrinogen binding to printed small molecules – biochemical, small-molecule microarray, 635/667 nm fluorescence, artefact control for SMM control-protein annotation, profiling panel (AID 1131); settings: fibrinogen-A647 binding fluorescence, higher = more signal;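 note: z-score merges 667 nm fluorescence with per-spot signal-to-noise over triplicate slides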
[15] = target: Follistatin (Homo sapiens) (UniProt P19883); test: FST protein binding to printed compounds – biochemical, small-molecule microarray, 635/667 nm fluorescence, primary screen (AID 1132); settings: 635 nm fluorescence, higher = more signal
[16] = target: Fibroblast growth factor 2 (Homo sapiens) (UniProt P09038); test: basic fibroblast growth factor binding to printed compounds – biochemical, small-molecule microarray, 635/667 nm fluorescence, primary screen (AID 1133); settings: FGF2, fluorescence 635/667, higher = more signal
[17] = JC-1 mitochondrial potential readout, lung cancer cells – cell-based, A549, JC-1 fluorescence, basal, 24 h, 100 nL, profiling panel (AID 1138); settings: higher = more signal;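 note: A549 lung adenocarcinoma cells under basal conditions with no added stimulus; test concentration not given here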
[18] = system: Lefty1; test: Lefty1 protein binding to printed compounds – biochemical, small-molecule microarray, 635/667 nm fluorescence, primary screen (AID 1139); settings: fluorescence 635/667, higher = more signal
[19] = system: wheat germ agglutinin (Triticum aestivum), Alexa647-labelled; test: Alexa647-WGA lectin binding to printed small molecules – biochemical, small-molecule microarray, 635/667 nm fluorescence, artefact control for SMM control-protein annotation, profiling panel (AID 1140); settings: WGA-A647 binding, 635 nm fluorescence, higher = more signal;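 note: score merges 667 nm feature emission with signal to noise over triplicate slides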
[20] = target: Luciferin 4-monooxygenase (Photinus pyralis) (UniProt P08659); test: inhibition of purified Photinus pyralis luciferase – biochemical, luminescence, purified enzyme, 2006 set, primary screen (AID 1141); settings: purified firefly luciferase, SteadyGlo luminescence, 30 min; higher = more signal, called active from +8 up or from −8 down;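 note: cell-free assay with purified firefly luciferase at 100 ng per well in PBS; test concentration not given here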
Chain of Luciferin 4-monooxygenase (Photinus pyralis) (P08659 whole entry, looked up): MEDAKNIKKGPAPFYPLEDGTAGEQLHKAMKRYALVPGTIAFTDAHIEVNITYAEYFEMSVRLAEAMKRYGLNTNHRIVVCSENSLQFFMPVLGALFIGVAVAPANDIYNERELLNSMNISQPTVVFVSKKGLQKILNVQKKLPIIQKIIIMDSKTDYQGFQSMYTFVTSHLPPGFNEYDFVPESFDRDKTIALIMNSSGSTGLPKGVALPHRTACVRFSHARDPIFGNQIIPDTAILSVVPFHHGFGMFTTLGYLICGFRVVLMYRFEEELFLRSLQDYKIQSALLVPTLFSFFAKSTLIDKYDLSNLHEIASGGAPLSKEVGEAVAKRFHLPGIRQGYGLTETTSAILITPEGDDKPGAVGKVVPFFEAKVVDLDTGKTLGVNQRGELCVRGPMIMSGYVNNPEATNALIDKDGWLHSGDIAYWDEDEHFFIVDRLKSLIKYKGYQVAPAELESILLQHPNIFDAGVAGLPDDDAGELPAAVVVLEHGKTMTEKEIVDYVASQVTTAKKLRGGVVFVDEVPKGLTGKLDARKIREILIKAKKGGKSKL

Chain of Albumin (Bos taurus) (P02769 whole entry, looked up): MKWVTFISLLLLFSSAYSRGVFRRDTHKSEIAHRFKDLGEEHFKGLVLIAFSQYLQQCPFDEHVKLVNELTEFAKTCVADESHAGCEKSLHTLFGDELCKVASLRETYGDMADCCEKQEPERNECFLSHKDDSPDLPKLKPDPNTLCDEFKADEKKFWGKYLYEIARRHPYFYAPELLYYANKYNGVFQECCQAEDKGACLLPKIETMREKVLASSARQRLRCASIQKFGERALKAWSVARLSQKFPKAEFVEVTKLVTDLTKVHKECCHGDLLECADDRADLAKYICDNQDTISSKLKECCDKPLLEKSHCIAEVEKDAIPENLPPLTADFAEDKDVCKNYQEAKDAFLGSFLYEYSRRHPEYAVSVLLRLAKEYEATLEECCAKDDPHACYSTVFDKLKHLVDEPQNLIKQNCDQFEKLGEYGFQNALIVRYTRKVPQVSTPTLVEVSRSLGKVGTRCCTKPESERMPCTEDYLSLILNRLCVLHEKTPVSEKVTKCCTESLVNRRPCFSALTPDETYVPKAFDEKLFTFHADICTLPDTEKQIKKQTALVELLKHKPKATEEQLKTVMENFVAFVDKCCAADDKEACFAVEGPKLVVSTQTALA
Chain of Focal adhesion kinase 1 (Homo sapiens) (Q05397 whole entry, looked up): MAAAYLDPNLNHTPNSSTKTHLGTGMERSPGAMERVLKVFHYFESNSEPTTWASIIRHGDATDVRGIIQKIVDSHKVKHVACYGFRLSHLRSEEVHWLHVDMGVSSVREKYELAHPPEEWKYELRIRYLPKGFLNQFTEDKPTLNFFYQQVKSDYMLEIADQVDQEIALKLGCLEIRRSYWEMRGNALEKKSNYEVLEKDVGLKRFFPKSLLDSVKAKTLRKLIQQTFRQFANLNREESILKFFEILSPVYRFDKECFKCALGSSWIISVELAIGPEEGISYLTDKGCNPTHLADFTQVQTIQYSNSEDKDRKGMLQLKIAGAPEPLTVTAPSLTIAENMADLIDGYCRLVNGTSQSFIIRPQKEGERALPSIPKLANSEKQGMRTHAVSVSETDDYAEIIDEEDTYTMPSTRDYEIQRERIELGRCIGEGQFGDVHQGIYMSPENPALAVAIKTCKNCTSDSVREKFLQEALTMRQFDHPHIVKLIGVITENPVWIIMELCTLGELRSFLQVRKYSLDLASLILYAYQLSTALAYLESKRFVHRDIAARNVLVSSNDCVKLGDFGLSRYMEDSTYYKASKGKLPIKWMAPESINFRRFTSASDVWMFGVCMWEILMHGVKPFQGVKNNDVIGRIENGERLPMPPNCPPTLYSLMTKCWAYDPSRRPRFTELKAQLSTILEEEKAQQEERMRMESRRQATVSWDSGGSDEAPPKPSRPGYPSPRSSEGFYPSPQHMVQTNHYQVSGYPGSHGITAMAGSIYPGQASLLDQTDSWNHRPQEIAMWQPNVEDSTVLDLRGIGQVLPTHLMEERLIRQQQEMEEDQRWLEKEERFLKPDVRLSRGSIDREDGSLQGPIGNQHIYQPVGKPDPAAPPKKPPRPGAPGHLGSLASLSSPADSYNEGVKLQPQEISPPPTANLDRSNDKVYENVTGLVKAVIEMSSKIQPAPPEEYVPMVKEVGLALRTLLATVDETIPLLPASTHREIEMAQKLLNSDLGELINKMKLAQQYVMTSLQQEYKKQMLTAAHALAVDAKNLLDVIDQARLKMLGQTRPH
Chain of Concanavalin-A (Canavalia ensiformis) (P02866 whole entry, looked up): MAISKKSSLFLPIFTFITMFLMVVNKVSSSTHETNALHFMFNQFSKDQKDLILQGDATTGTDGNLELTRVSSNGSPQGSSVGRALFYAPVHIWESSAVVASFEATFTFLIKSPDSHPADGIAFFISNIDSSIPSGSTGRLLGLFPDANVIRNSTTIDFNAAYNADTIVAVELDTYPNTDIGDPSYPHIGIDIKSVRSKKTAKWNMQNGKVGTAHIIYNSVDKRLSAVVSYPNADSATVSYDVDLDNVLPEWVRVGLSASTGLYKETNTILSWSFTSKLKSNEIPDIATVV
Chain of Follistatin (Homo sapiens) (P19883 whole entry, looked up): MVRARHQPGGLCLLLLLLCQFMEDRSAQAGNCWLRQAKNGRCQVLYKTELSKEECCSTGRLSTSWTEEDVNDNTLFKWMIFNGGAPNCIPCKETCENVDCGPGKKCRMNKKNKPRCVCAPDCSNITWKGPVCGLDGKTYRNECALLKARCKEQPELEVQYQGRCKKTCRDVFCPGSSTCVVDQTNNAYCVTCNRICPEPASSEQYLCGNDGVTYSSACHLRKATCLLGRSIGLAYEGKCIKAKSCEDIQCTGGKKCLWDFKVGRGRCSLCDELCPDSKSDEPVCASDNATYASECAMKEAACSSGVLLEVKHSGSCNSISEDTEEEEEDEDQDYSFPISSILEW
Chain of Fibroblast growth factor 2 (Homo sapiens) (P09038 whole entry, looked up): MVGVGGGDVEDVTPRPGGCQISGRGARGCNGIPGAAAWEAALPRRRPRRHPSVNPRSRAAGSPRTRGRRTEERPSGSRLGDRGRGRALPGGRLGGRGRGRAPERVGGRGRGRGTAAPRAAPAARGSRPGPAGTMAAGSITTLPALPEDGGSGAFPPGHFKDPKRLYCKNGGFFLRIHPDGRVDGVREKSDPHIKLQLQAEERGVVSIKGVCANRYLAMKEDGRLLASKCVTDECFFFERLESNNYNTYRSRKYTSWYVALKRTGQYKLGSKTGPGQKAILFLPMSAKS

SMILES | composite z-score [1] | composite Z-score [2] | composite z-score [3] | composite z-score [4] | composite z-score [5] | composite z-score [6] | composite z-score [7] | composite z-score [8] | composite z-score [9] | composite z-score [10] | composite z-score [11] | composite z-score [12] | composite z-score [13] | composite z-score [14] | composite z-score [15] | composite z-score [16] | z-score [17] | composite z-score [18] | composite z-score [19] | z-score [20]
C[C@H]1Cc2c(COc3ccccc3)nc3c(c2CO1)CN(CCOc1ccccc1)CC3 | -0.16 | -0.711 (inactive) | 0.0282 | -0.0746 | 0.635 | 1.14 | 0.282 | 1.32 | 0.522 | 1.08 | 1.07 | 0.804 | 0.673 | 0.702 | 1.18 | 0.537 | 4.09 | 1.13 | 0.346 | -1.19 (inactive)
C#CCCCON=C1C[C@@H](O)[C@@H](O)[C@@H]2[C@@H]3C(=O)N(C(C)(C)C)C(=O)[C@@H]3CC[C@H]12 | 0.725 | -0.483 (inactive) | 0.0306 | -0.0272 | -0.466 | 0.126 | 0.0192 | -0.454 | 0.557 | -0.482 | 0.0217 | -0.204 | -0.0811 | 0.589 | -0.861 | -0.127 | -0.049 | -0.912 | 0.903 | 0.541 (inactive)
CCOC(=O)[C@H](Cc1ccccc1)NC(=O)CCC1CC(OC(=O)NCCc2ccc(F)cc2)CC2(CCCC(COC(=O)NCCOC)O2)O1 (stereo not given in full) | 0.257 | 0.0225 (inactive) | 0.0525 | -0.157 | 0.0121 | 1.07 | 0.148 | 1.32 | 0.657 | 0.404 | 0.384 | 1.17 | 2.79 | 0.916 | 1.01 | 0.557 | 0.671 | 1.26 | 0.526 | -0.24 (inactive)
CCOC(=O)[C@H](CC(C)C)NC(=O)CCC1CC(OC(=O)NCCc2ccc(F)cc2)CC2(CCCC(COC(=O)NCCc3ccc(Cl)cc3)O2)O1 (stereo not given in full) | 0.587 | 0.133 (inactive) | 0.163 | -0.0495 | 0.606 | 1.61 | 0.037 | 1.03 | 0.446 | -0.485 | 0.704 | 0.596 | 0.688 | 0.75 | 0.692 | 0.84 | -0.156 | 1.34 | 0.61 | 0.442 (inactive)
COc1cccc([C@H]2Oc3ccc(OC)cc3C(=NOC(C)CN3CCCCc4nc(C)c(C)cc43)[C@@H]2O)c1 (stereo not given in full) | 0.604 | -0.352 (inactive) | 0.0876 | -0.106 | 0.293 | 0.47 | -0.456 | 0.523 | 0.267 | 0.653 | 1.95 | 0.195 | -0.251 | 0.755 | 0.241 | 0.414 | -0.349 | 0.341 | 0.698 | -0.404 (inactive)
C[C@H]1COC(=O)[C@@H]2CCCN2C(=O)[C@@H](C)COC(=O)[C@H](Cc2ccccc2)NC1=O | -0.0588 | -0.21 (inactive) | -0.0647 | -0.126 | 0.294 | 0.403 | 0.137 | 0.957 | 0.211 | 0.476 | 0.305 | 0.767 | 0.0349 | 0.208 | 0.42 | 0.458 | -0.731 | 0.96 | 0.111 | 1.48 (inactive)
COC(=O)[C@H](C)NC(=O)CCC1CC(OC(=O)NCCc2ccc(F)cc2)CC2(CCCC(COC(=O)NCc3cccc(C(F)(F)F)c3)O2)O1 (stereo not given in full) | 0.0516 | 0.116 (inactive) | 0.133 | -0.0652 | 0.193 | 0.702 | -0.363 | 0.267 | 0.208 | 0.401 | 0.158 | 0.637 | 0.145 | 0.563 | 1.19 | 0.617 | -0.0843 | 1.43 | 0.0337 | 0.0641 (inactive)
CO[C@H]1COC(=O)[C@@H]2CCCN2C(=O)CC=C[C@@H](C)[C@H](OC)COC(=O)[C@@H](OCc2ccccc2)C=C[C@@H]1C | -0.761 | -1.04 (inactive) | 0.114 | -0.115 | -0.499 | -0.756 | -0.549 | -0.11 | 1.33 | -0.4 | -0.228 | -1.15 | 0.0122 | -0.557 | 1.27 | 1.02 | 0.0486 | 1.5 | -0.83 | 0.168 (inactive)
C[C@@H]1NC(=O)[C@@H](C)COC(=O)[C@H](C)NC(=O)[C@@H](C)COC1=O | 0.591 | -0.152 (inactive) | -0.0339 | -0.0907 | 0.394 | 0.1 | -0.706 | 0.769 | 0.316 | 0.513 | 1.08 | 0.922 | 0.0556 | -0.0769 | 0.172 | 1.21 | -0.323 | 0.389 | -0.137 | 0.254 (inactive)
CO[C@H]1COC(=O)[C@@H](Cc2ccccc2)NC(=O)[C@@H](C)COC(=O)CCC[C@@H]1C | 0.516 | -0.112 (inactive) | 0.0257 | -0.132 | -0.248 | 0.0267 | -0.0452 | 0.179 | 0.295 | -0.171 | 4.12 | -0.666 | 0.0469 | -0.179 | 0.2 | 0.241 | -0.946 | 0.534 | -0.29 | 0.643 (inactive)
CCC(=O)[C@@]1(O)C(=O)N2C(=C3C(=O)OCC[C@@H]31)N(Cc1ccccc1)C(C)=C(C(=O)OC)[C@H]2c1ccccc1 | -0.111 | 0.256 (inactive) | 0.0597 | -0.158 | -0.109 | 0.0028 | 0.137 | 0.431 | 0.627 | 0.602 | 0.188 | 0.405 | 1.08 | 0.375 | 0.538 | 0.465 | 0.523 | 0.436 | 0.0183 | -0.901 (inactive)
